From PubChem
An excerpt weighted towards active compounds, which were near 12% of everything screened.
L3MBTL1 block = blocks human L3MBTL1. AID 485360. Q9Y468. Potency, µM (top dose mostly 57.1 µM), inactives show top-dose activity, negative = inhibition, hits mostly inhibitors. AlphaScreen L3MBTL1–H3K9me1 peptide binding. 0.66% of 230,000 active; further: on the % scale 0 is the no-effect control and ±100 the full control effect; nearly all actives have a fitted effect of over 60% in size
Target sequence (Q9Y468 whole entry, looked up): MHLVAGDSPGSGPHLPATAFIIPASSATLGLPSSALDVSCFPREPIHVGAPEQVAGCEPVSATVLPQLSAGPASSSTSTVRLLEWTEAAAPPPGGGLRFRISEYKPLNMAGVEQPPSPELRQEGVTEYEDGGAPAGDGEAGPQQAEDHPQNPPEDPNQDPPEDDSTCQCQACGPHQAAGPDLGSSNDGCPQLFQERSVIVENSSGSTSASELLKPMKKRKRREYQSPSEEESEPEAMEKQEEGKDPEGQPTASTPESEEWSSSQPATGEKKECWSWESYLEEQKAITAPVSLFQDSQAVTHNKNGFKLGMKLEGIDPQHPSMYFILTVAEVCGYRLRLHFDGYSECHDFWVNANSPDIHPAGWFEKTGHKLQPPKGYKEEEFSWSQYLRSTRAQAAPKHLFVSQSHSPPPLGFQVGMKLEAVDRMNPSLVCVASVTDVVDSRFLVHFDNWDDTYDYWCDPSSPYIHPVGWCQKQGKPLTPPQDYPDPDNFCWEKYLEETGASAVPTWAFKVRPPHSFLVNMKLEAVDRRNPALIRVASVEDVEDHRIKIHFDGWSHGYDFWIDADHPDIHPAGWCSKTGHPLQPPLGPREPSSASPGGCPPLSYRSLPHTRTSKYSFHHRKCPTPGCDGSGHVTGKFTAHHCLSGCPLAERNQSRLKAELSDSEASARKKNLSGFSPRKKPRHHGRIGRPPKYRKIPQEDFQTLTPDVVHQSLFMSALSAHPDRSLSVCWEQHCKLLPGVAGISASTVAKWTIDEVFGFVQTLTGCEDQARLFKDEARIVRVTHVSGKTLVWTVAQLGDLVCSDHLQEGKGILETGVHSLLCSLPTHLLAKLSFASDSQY
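L3MBTL1 50 nM + b-AHA-H3(1-15)K9me1 75 nM, 30 min RT; compound added, 30 min RT; streptavidin donor/Ni-chelate acceptor beads 10 ug/mL each final, 30 min RT dark; AlphaScreen read.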
BAZ2B block = blocks human BAZ2B; Q9UIF8; AlphaScreen BAZ2B-H3K14Ac peptide displacement; Potency, µM (highest dose often 114 µM), for inactives: at the highest dose activity change, negative = inhibition, actives largely listed as inhibitors; 4.4% of 360,000 active; AID 504333; further: on the % scale 0 is the no-effect control and ±100 the full control effect; nearly all actives have a fitted effect of over 60% in size
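Multi-concentration screen (max 110 uM) measuring displacement of acetylated histone H3 peptide from BAZ2B by AlphaScreen, using 50 nM protein, 50 nM peptide and 10 ug/mL streptavidin donor plus Ni-chelate acceptor beads.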
G9a block = G9a (human) methyltransferase inhibition; AID 504332; G9a H3K9 monomethylation, AlphaScreen, 2 h; Q96KQ7; 8.8% of 350,000 active; Potency, µM (series often up to 102 µM), for the others: at the highest dose activity, negative = inhibition, actives largely listed as inhibitors; further: on the % scale 0 is the no-effect control and ±100 the full control effect; nearly all actives have a fitted effect of over 75% in size
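AlphaScreen read-out: biotin-H3K9 peptide (500 nM) methylation by 20 nM enzyme with 20 uM SAM, 2 h at room temperature after 15 min compound preincubation; anti-monomethyl H3K9 antibody plus donor/acceptor beads, 10 min dark.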
JMJD2A Tudor = JMJD2A Tudor domain (human) inhibition; 4.4% of 390,000 active; AlphaScreen JMJD2A-Tudor / H3K4me3 peptide binding; O75164; Potency, µM (highest dose often 114 µM), inactives show top-dose activity change, negative = inhibition, usual class: inhibitors; further: on the % scale 0 is the no-effect control and ±100 the full control effect; nearly all actives have a fitted effect of over 50% in size
HP1b chromo inh = inhibitors of HP1-beta chromodomain binding to methylated histone tails. 0.56% of 390,000 active. AlphaScreen HP1-beta / biotin-H3K9me3 peptide binding. Potency, µM (series often up to 114 µM), for the others: at the highest dose activity change, negative = inhibition, actives largely listed as inhibitors; further: nearly all actives have a fitted effect of over 70% in size
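Compound inhibition of the preformed complex between 50 nM HP1-beta and 50 nM biotinylated H3K9me3 peptide was read by AlphaScreen. Buffer was PBS pH 7.4 with 0.01% Tween-20. Incubations ran 30 min at room temperature, with 10 ug/mL donor/acceptor beads.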
Sfp PPTase inh = inhibitors of Bacillus subtilis Sfp phosphopantetheinyl transferase; Biochemical Sfp PPTase activity, qHTS; Potency, µM, for inactives: largest response in the series, negative = inhibition, actives largely listed as inhibitors; 3.5% of 310,000 active;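 further: the enzyme is Sfp with the accession as filed and its product quenches rhodamine fluorescence; 0% = enzyme reaction without inhibitor and -100% = no enzyme wells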
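Fluorescence-quenching assay: 15 nM Sfp-PPTase preincubated 15 min at room temperature with compound, then 5 uM rhodamine-CoA and 12.5 uM BHQ-2-labelled YbbR peptide added. Fluorescence (ex 525/em 598 nm) read at start and after 30 min; difference gives rate.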
Active calls of the source: *; ? = inconclusive; . = no result given; ! = not confirmed by another sample; [ ] = dose if it differs, or a comment. The call rests on the fitted dose curve; in most records, active means well fitted curve in the direction sought with a large enough effect; inconclusive means small, poorly fitted or top-dose-only effect, or another doubt; inactive means no such curve, though single readings can be large; an effect the other way counts as inactive or inconclusive. Potency means the concentration at half of the fitted maximal effect.

SMILES	L3MBTL1 block	BAZ2B block	G9a block	JMJD2A Tudor	HP1b chromo inh	Sfp PPTase inh
COc1ncc2nc(-c3ccccc3)c(=O)n(C3CC3)c2n1	.	.	-1%[0.501 µM]	.	.	13%
O=C(N/N=C\c1ccc(COc2ccc([N+](=O)[O-])cc2)o1)c1ccc(Cl)cc1	.	-2%	14%	-5%	33%	-3%
Cc1ccccc1N(C)S(=O)(=O)c1nnc(NC(=O)c2ccccc2F)s1	.	14µM*!	4µM*!	45µM*!	32%	21%
CCC(=O)Nc1ccc(N2CCCCC2)c(C(=O)Nc2ccc(OC)cc2)c1	.	-1%	70%	?	-6%	-5%
CSc1cccc(NC(=O)CCCOc2ccc(Cl)cc2Cl)c1	32%	17%	26%	30%	92%	-3%
Cc1ccc(OCCN2CCCCCC2)c(C)c1	.	-6%	-1%[12.7 µM]	-23%	8%	-1%
CN(C(=O)CSc1cccc[n+]1[O-])c1ccccc1	8%	.	.	2%	36%	.
COc1ccc(S(=O)(=O)N2Cc3ccccc3CC2C(=O)Nc2cc(Cl)ccc2Cl)cc1 (stereo not given)	.	-7%	-15%[59 µM]	-4%	25%	.
COc1ccc(Br)cc1CNc1ccccc1	3%	50µM*	22µM*	18µM*	?	?
COc1ccc(C2Nc3ccccc3C(=O)N2Cc2ccccc2)cc1COc1cccc(C(F)(F)F)c1 (stereo not given)	.	.	.	-12%	.	.
C/C=C/c1ccc(OCCN2CCc3ccccc3C2)c(OC)c1	-1%	?	45µM*	0.89µM*	?	-7%
CCC(N)(C(=O)O)c1ccc(C(=O)O)cc1 (stereo not given)	.	.	21%[59 µM]	.	.	79µM*
O=c1c2ccccc2[nH]c2ccc(O)cc12	.	56µM*	40µM*	?	?	-25%
O=C(Cc1cc(=O)[nH][nH]1)N/N=C/c1c(F)cccc1Cl	.	-14%	-5%	-7%	55%	16%
Cc1ccc(C)c2sc(N3CCN(C(=O)c4ccco4)CC3)nc12	.	-22%	?	-20%	61%	.
C=CCN1C(c2cccc(C(F)(F)F)c2)=CS/C1=C(/C#N)c1nnc(N2CCOCC2)n1-c1ccccc1	-15%	50µM*	79µM*	50µM*	0%	-29%
CC(C)NC(=S)NNc1nc2ccccc2s1	-10%	-34%	2.2µM*	45µM*	50µM*	2.5µM*
CC(Oc1ccccc1Cl)C(=O)Nc1ccc(S(=O)(=O)N2CCN(C)CC2)cc1 (stereo not given)	.	.	.	50µM*	-16%[57 µM]	.
COc1ccc(C(=O)NC(=S)Nc2ccc(CN3CCOCC3)cc2)cc1	-13%	-34%	45µM*	-12%	-6%	-3%
C#CCOCCOCCOCCNc1nc(N2CCN(C(=O)[C@H](CCC(=O)O)n3cc([C@@H](N)CO)nn3)CC2)nc(N2CCN(C(=O)[C@H](CCC(=O)O)n3cc([C@@H](N)CCSC)nn3)CC2)n1	?	.	.	79µM*	7%	.
COc1cccc([C@@H]2Nc3ccc(C(=O)O)cc3[C@@H]3C=CC[C@@H]32)c1OC	.	-4%	?	-4%	27%	.
CC(C)(C)c1ccc(C(=O)Nc2ccc(Cl)cc2)cc1	15%	-6%	-64%[59 µM]	-3%	20%	-6%
CC(C)(C)NC(=O)CSc1nc2scc(-c3ccccc3)c2c(=O)[nH]1	5%	1%	7%[59 µM]	-6%	22%	2%
COc1ccc(NC2C=CS(=O)(=O)C2)c(OC)c1 (stereo not given)	-9%	10%	6%[2.33 µM]	-28%	7%	79µM*
O=C(CSc1ccccn1)Nc1nonc1[N+](=O)[O-]	.	-18%	.	2%	30%	45µM*
SMILES	L3MBTL1 block	BAZ2B block	G9a block	JMJD2A Tudor	HP1b chromo inh	Sfp PPTase inh
CCN(CC)S(=O)(=O)c1cc(NC(=O)CN2C(=O)NC3(CCCc4ccccc43)C2=O)ccc1C (stereo not given)	-2%	-6%	50µM*	-22%	4%	?
COc1cccc(CNCC(O)COc2ccc(C(=O)c3ccccc3)cc2)c1 (stereo not given)	.	50µM*	10µM*	56µM*	?	-24%
COc1cc(NS(=O)(=O)c2cc3[nH]c(=O)c(=O)[nH]c3cc2C)cc(OC)c1OC	3%	?	.	-27%	67%	-10%
O=C1c2oc3ccccc3c(=O)c2C(c2cccnc2)N1Cc1ccco1 (stereo not given)	4%	9%	25µM*	1%	32%	-20%
COc1ccc2c(c1)c1c3n2CCN(C)C3=NCC1	3%	6%	-2%	-7%	10%	16%
Cc1ccc(-n2ncc(C(=O)NCCN3CCc4ccccc4C3)c2C2CCN(C(=O)OC(C)(C)C)CC2)cc1	.	-15%[57.1 µM]	-41%[59 µM]	-33%	7%	.
S=C(c1ccc(-c2cccc(Cl)c2)o1)N1CCOCC1	.	45µM*	?	50µM*	35µM*	20µM*
C/C(=N/NC(=O)CNC(=O)c1ccc2c(c1)OCO2)c1ccc2c(c1)CCCC2	.	.	-2%	-4%	2%	-8%
COc1ccc(NC(=O)C23CC4CC(CC(Cl)(C4)C2)C3)cc1S(=O)(=O)N1CCOCC1	-7%	.	.	-13%	19%[57 µM]	.
O=C(O)CCCCCNC(=O)/C=C/c1ccco1	5%	-2%	2%	-1%	32%	14%
COc1ccc(-c2nn3c(-c4ccc(C)cc4)nnc3c3ccccc23)cc1	.	-1%	6%[59 µM]	-7%	30%	.
O=C(O)CCN1C(=O)/C(=C\c2cccc(Oc3ccccc3)c2)SC1=S	.	50µM*	50µM*	?	?	-8%
CCOc1ccc(C2CC(=O)NC2=O)cc1 (stereo not given)	.	-3%	14%	-7%	28%	11%
COc1ccc(OCC(=O)OCc2cc(=O)n3nc(C4CCCCC4)sc3n2)cc1	.	-12%	-2%[59 µM]	-29%	?	.
CC1CCCN(S(=O)(=O)c2ccc3c(c2)CCN3C(=O)CCC(=O)O)C1 (stereo not given)	.	6%[57.1 µM]	1%[59 µM]	6%	44%	.
CN(C)CCCN1C(=O)C(O)=C(C(=O)c2cc3ccccc3o2)C1c1ccccc1 (stereo not given)	-4%	?	14µM*	-24%[11.4 µM]	56%	26%
CCOC(=O)C1CCN(C(=O)CN2C(=O)COc3ccc(C(C)(C)C)cc32)CC1	.	-4%	-10%	79µM*	-7%	10%
Cc1ccc(Cn2c(CNS(=O)(=O)c3ccc(C(C)(C)C)cc3)nc3cccnc32)cc1	.	-9%	1%[59 µM]	-31%	10%[57 µM]	.
COc1ccc(OC)c(NC(=O)C2CCN(Cc3cnn(-c4ccccc4)c3-n3cccc3)CC2)c1	.	?	45µM*	50µM*	?	8%
O=C(CN(C(=O)CCC(=O)Nc1nccs1)c1cccc(F)c1)NCCc1ccccc1	.	1%	16%	9%	17%	23%
NC(=O)CC(NC(=O)c1ccc(Br)cc1)c1ccc(NCc2ccc(F)c(F)c2)c([N+](=O)[O-])c1 (stereo not given)	.	-28%	?	-26%	11%	50µM*
O=C(NCCCc1ccccc1)c1ccc(CS(=O)Cc2ccccc2Cl)o1 (stereo not given)	.	-14%	.	-12%	42%	14%
COc1cc(NC(=O)Cn2c(=O)n(Cc3ccccc3Cl)c(=O)c3cc(OC)c(OC)cc32)cc(OC)c1	.	3%	5%[59 µM]	-14%	7%	.
CCCOc1ccc(N2C(=O)CC(N3CCC(C(=O)OCC)CC3)C2=O)cc1 (stereo not given)	7%	-1%	50µM*	-21%	29%	13%
